The results in this text go back to PubChem BioAssay (Tox21).

“And” between values parts separate entries of the source, which are not always exact repeats. Equal entries are not always repeated. Records with an inconclusive call do not appear. A call without a number means that no potency is given here. The source made the active and inactive calls. The call rests on the fitted dose curve; in most records, active means well fitted cell-killing curve with a large enough effect in the repeat runs; inconclusive means weak or mixed curves, or effect the other way; inactive means flat fitted curve, though single readings scatter.
Potency means the concentration at half of the fitted maximal effect.

A short description of this test: qHTS RealTime-Glo MT Cell Viability Assay in HEK293 cells - 0 hour (AID 1224880). Further: nearly all actives have a fitted effect of over 45% in size. The note with it: RealTime-Glo luminescence; series mostly up to 76.8 µM. The source says: U.S. Tox21 Program National Center for Advancing Translational Sciences [NCATS] NIH Chemical Genomics Center [NCGC] U.S. Environmental Protection Agency [EPA] National Institutes of Environmental Health Sciences [NIEHS] National Toxicology Program [NTP] U.S. Food and Drug Administration [FDA] Tox21 Assay Overview: Measure of cell viability is critical in the cell-base assay. Analysis of cell viability is necessary for the characterization of cell responses to cytotoxic drugs and environmental stress. A RealTime-Glo MT Cell Viability Assay to monitor cell viability in real time of continues cell culture during 40 hours of compound treatment was used to screen Tox21 10K library compounds in Hek293 cells. The RealTime-Glo MT Cell Viability Assay is a nonlytic, homogeneous, bioluminescent method to measure cell viability in real time using a simple, plate-based method. The assay involves adding NanoLuc luciferase and a cell-permeant prosubstrate to cells in culture. Viable cells reduce the proprietary prosubstrate to generate a substrate for NanoLuc luciferase. This substrate diffuses from cells into the surrounding culture medium, where it is rapidly used by the NanoLuc Enzyme to produce a luminescent signal. The signal correlates with the number of viable cells, making the assay well suited for cytotoxicity studies.
Tox21 Assay Protocol Summary: The mixture of Hek293 cell suspension and reagents were dispensed at 600cells/6 ul/well in 1536-well tissue culture treated black solid bottom plates using a Multidrop dispenser. After the assay plates were incubated at a 37 C/5% CO2 incubator for 5 hours, 23 nL of compounds dissolved in DMSO, positive and negative controls was transferred to the assay plate by a pintool work station. The plates were incubated at 37 C for 40 hours. The luminescence intensity were measured at 0h, 8h, 16h, 24h, 32h and 40h time points using ViewLux plate reader during compound treatment.
In general terms: qHTS replaces the single test concentration by a dilution series.
Take `C[N+](C)(C)C`: the Potency entry is “inactive”. For `CN(C)c1ccccc1` the value was “inactive”; for `O=P(OCCCl)(OCCCl)OCCCl`, “inactive”. In the case of `[Cl-].[Cl-].[Cl-].[Fe+3]`, the Potency entry is “inactive”. In the case of `ClC(Cl)=C(Cl)C(Cl)=C(Cl)Cl`, the Potency result is “inactive”.

Take `COc1ccc(O)c(C(C)(C)C)c1`: the Potency entry was “inactive”. Consider `Cc1ccc(N=CN(C)C=Nc2ccc(C)cc2C)c(C)c1`, for which the Potency result was “inactive”. For `CCCCOCC1CO1` (stereo not given), the Potency entry was “inactive”. For `C[N+](C)(C)CC(=O)O` the value was “inactive”; for `CC(C)COC(=O)c1ccccc1C(=O)OCC(C)C`, “inactive”; for `O=[N+]([O-])c1ccc(Nc2ccccc2)cc1`, “inactive”.

As to `CCCCCCCC[N+](C)(CCCCCCCC)CCCCCCCC`, the Potency entry was “inactive”. For `N#Cc1cccnc1` the value was “inactive”; for `CCOP(=S)(OCC)OP(=S)(OCC)OCC`, “inactive”.

On to `Cc1ccc([N+](=O)[O-])cc1`, for which the Potency entry is “inactive”. For `CC(C)(c1ccccc1)c1ccc(O)cc1` the value was “inactive”; for `CC(C)=CC1C(C(=O)OCc2cccc(Oc3ccccc3)c2)C1(C)C` (stereo not given), “inactive”. With `O=[N+]([O-])/N=C1\NCCN1Cc1ccc(Cl)nc1`, the Potency entry is “inactive”. For `CC1CC(=O)O1` (stereo not given) the value was “inactive”; for `NC(=O)CN1CCCC1=O`, “inactive”; for `CC(C)CON=O`, “inactive”. For `O=C(O)CF` the value was “inactive”.

Regarding `Cc1cc(Cl)ccc1N=CN(C)C`, the Potency entry was “inactive”. For `CC(C)(c1ccccc1)c1ccc(O)c(C(C)(C)c2ccccc2)c1` the value was “inactive”. For `CNC(=S)S` the value was “inactive”; for `CS(=O)(=O)NC(=O)c1cc(Oc2ccc(C(F)(F)F)cc2Cl)ccc1[N+](=O)[O-]`, “inactive”.

Consider `CCOC(=O)c1ccccc1N`, for which the Potency entry was “inactive”. For `Nc1ncn[nH]1` the value was “inactive”. Regarding `CNC(=O)Oc1cccc2c1OC(C)(C)C2`, the Potency entry was “inactive”.

Regarding `CC(C)Nc1ccc(Nc2ccccc2)cc1`, the Potency was 7.73 µM (active) and 19.5 µM (active).

As to `CNC(=O)CSP(=S)(OC)OC`, the Potency result was “inactive”. For the compound `Nc1ccc2ccccc2c1`, the Potency result is “inactive”.

For `COP(=S)(OC)Oc1ccc(S(=O)(=O)N(C)C)cc1`, the Potency result is “inactive”. For `CN(C)c1nc(=O)n(C2CCCCC2)c(=O)n1C` the value was “inactive”. Turning to `CCCCC(C#N)(Cn1cncn1)c1ccc(Cl)cc1` (stereo not given), the Potency result is “inactive”.

`O=S(=O)(O)C(F)(F)C(F)(F)C(F)(F)C(F)(F)C(F)(F)C(F)(F)C(F)(F)C(F)(F)F`: the Potency entry is “inactive”. `N#Cc1nn(-c2c(Cl)cc(C(F)(F)F)cc2Cl)c(N)c1S(=O)C(F)(F)F` (stereo not given): the Potency result was “inactive”. In the case of `COC(=O)Nc1nc2ccccc2[nH]1`, the Potency result is “inactive”. For `ClCc1ccccn1` the value was “inactive”; for `CCC[CH2][Sn]([Cl])([Cl])[CH2]CCC`, “inactive”.
